From PubChem BioAssay come the findings set out here.

Assay [1] is described as follows: yeast TOR pathway RPL19A-GFP modulators, primary screen, cell-based, S. cerevisiae, multiplex flow cytometry (AID 1862; in the data active = percent of DMSO control GFP below about 86%;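 note: lower values mimic rapamycin by blocking the RPL19A rise seen in DMSO cells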). As to conditions: S. cerevisiae RPL19A-GFP strain, flow cytometry fluorescence, 3 h; at 10 µM; stronger effect = lower value. A general note: In flow cytometry, cells or beads pass a laser one at a time.
Assay [2] can be described thus: modulators of MEP2-GFP levels in yeast, primary screen, S. cerevisiae, multiplex flow cytometry (AID 1867;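 active = GFP response, as percent of the DMSO control, above the screen-wide mean plus 3 SD, about 139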;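 note: median GFP channel fluorescence of barcode-gated MEP2-GFP cells measured by flow cytometry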). As to conditions: S. cerevisiae MEP2-GFP strain, 3 h, at 10 µM, stronger effect = higher value, 100% means same as DMSO wells.
A short description of assay [3]: modulators of CIT2-GFP expression in yeast, primary screen, S. cerevisiae, GFP fusion, multiplex flow cytometry (AID 1870;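 active = percent response above a set limit, the screen-wide mean plus 3 SD, cut at about 130% in these data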;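 note: barcoded CIT2-GFP strain pooled with four other GFP strains with rapamycin as positive control; median GFP fluorescence per well over plate mean of DMSO wells so 100% = DMSO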). As to conditions: 3 h, at 10 µM, stronger effect = higher value.
Assay [4] can be described thus: modulators of LAP4-GFP expression in yeast, primary screen, S. cerevisiae, multiplex flow cytometry (AID 1873;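 active = GFP signal, as percent of the solvent control, above the screen mean plus 3 SD, about 149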). As to conditions: 3 h, at 10 µM, stronger effect = higher value.
Assay [5] can be described thus: modulators of AGP1-GFP expression in yeast TOR pathway, primary screen, cell-based, multiplex flow cytometry, S. cerevisiae (AID 1887;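 active = GFP signal above the screen-wide mean plus 3 SD, that is over about 124.5% of the solvent control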;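 note: AGP1-GFP fusion strain of S. cerevisiae within a five-strain barcoded multiplex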). As to conditions: 3 h, at 10 µM, stronger effect = higher value.
The nature of assay [6]: inhibitors of CD8+ T cell-vesicle binding, pilot screen, LFA-1/ICAM-1 modulator project, MLPCN validation set, flow cytometry (AID 2523;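 active = response below a set limit, under 55% cells CD8-positive and vesicle-bound, and CD8 cells' 90th-percentile brightness under 279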;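 for vesicle binding response: mean PE anti-B7-1 fluorescence of CD8+ cells relative to row control; 100% = QL9-loaded vesicles with DMSO vehicle in the same plate row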). As to conditions: 2C mouse CD8+ T cells, at 7 µM, stronger effect = lower value; double positive events: measured here: CD8+/vesicle+ event percentage.
In assay [7] the target is Integrin beta-1 (Homo sapiens) + Integrin alpha-4 (Homo sapiens) (UniProt P13612+P05556). As to the kind of experiment: inhibition of HUTS-21 binding to VLA-4, pilot screen, VLA-4 allosteric modulator project, U937 cells, HUTS-21 mAb, flow cytometry, validation set (AID 2674).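 Note: antibody binding induced by the VLA-4 ligand LDV present at three times its Kd; 0% = LDV ligand with antibody and no compound and 100% = antibody without LDV.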 As to conditions: HUTS-21 LIBS mAb binding, at 6.7 µM, stronger effect = higher value, binding induced by LDV ligand.

Assay [8] in a line: superoxide lowering in aged yeast cells, pilot screen, validation compound set (AID 2706;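 active = superoxide response below 65% of plate, a cut near 3 SD across the whole screen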;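 note: yeast exposed to compound for one week at 30 degrees C before staining; 100% = mean of all compound wells on the same plate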). As to conditions: S. cerevisiae aging, superoxide DHE fluorescence; at 10 µM; stronger effect = lower value.
For assay [9], the target named is Beta-adrenergic receptor kinase 1 (Homo sapiens) (UniProt P25098). The experiment in a line: GRK2 binders displacing RNA aptamer, biochemical, validation, human GRK2, bead flow cytometry (AID 488806;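 active = aptamer binding inhibition above 30%, about 3 SD of noise from non-fluorescent compounds; inactive = inhibition at or below 30%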). As to conditions: bead-bound GRK2, FAM-aptamer displacement, at 10 µM, stronger effect = higher value.
Assay [10] has as its target Beta-2 adrenergic receptor (Homo sapiens) (UniProt P07550). The experiment in a line: beta2AR agonists driving receptor internalization, pilot screen, cell-based, FAP fluorogen, flow cytometry, validation set (AID 504459;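 active = percent response above 42, roughly 3 SD of non-fluorescent test compounds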;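 note: agonist-driven loss of surface beta2AR via internalization measured by FAP dye flow cytometry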). As to conditions: Am2.2-beta2AR cells, FAP surface receptor flow cytometry; at 10 µM; stronger effect = higher value.
For assay [11], the target named is AP-2 complex subunit beta (Homo sapiens) (UniProt P63010). The experiment in a line: inhibitors of arrestin peptide binding to AP2, pilot screen, biochemical, validation set, GST-AP2 beads, flow cytometry (AID 504541;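 active = inhibition above 54%, about 3 SD of non-fluorescent compounds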;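 note: AP2 carries R879A mutation and is captured from E. coli lysate; bead-bound FITC arrestin peptide fluorescence measuring arrestin peptide binding to AP2; 0% = DMSO wells and 100% = excess unlabeled arrestin peptide control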). As to conditions: FITC arrestin peptide, at 10 µM, stronger effect = higher value, AP2 beta2 appendage fragment, R879A mutant.
The nature of assay [12]: yeast V-ATPase proton transport modulators, S. cerevisiae, pHLuorin, HTS validation (AID 504600; in the data active = response above about 15%;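 note: plate controls were DMSO for no effect and reference compound for full effect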). As to conditions: S. cerevisiae pHLuorin cytosolic pH, at 10 µM, stronger effect = higher value.
In assay [13] the test system is anti-desmoglein-3 scFv antibody binding to human DSG3. As to the kind of experiment: inhibitors of anti-DSG3 scFv binding to DSG3, pilot screen, biochemical, validation compound set, bead-based, flow cytometry (AID 588368;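 active = binding below the plate cutoff, the plate median minus 3 SD, with a reading above zero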;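 note: signal is the median channel fluorescence of bead-bound GFP antibody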). As to conditions: Protein G beads, DSG3-Fc, scFv-GFP binding, at 10 µM, stronger effect = lower value.
The nature of assay [14]: inhibitors of fungal efflux pumps CDR1, CDR2, MDR1, pilot screen, validation compound set, multiplex, phenotypic (AID 588506;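 active = efflux inhibition above 0.42, the validation set average plus 4 SD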;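 note: Nile Red retained in cells so higher fluorescence means more efflux inhibition; 0 = negative control wells and 1 = enniatin B 25 µM full block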). As to conditions: S. cerevisiae pump-expressing triplex, Nile Red efflux flow cytometry; at 10 µM; stronger effect = higher value; the pumps come from Candida albicans.
Assay [15] concerns the target ATP-binding cassette sub-family B member 6 (Homo sapiens) (UniProt Q9NP58). As to the kind of experiment: ABCB6 transporter inhibitors, pilot screen, K562-ABCB6 cells, flow cytometry, validation set (AID 588550;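 active = inhibition above the screen-wide mean plus 3 SD, about 51%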;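 note: 0% = DMSO wells and 100% = benzethonium chloride 70 µM positive control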). As to conditions: K562-ABCB6 porphyrin accumulation, 1 h, at 10 µM, stronger effect = higher value.
Assay [16] is described as follows: promoters of myeloid differentiation in arrested cells, primary screen, cell-based, GFP/MAC1 double positive, flow cytometry, validation set (AID 588685;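 active = differentiation response of at least 50%, scaled between solvent and reference control, from cells with both markers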;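 note: compound exposure lasts four days before antibody staining and flow analysis; 0% = DMSO wells and 100% = 5 µM fulvestrant positive control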). As to conditions: ER-HoxA9 marrow cells, stronger effect = higher value, normalized: vehicle 0, fulvestrant 100.

By inhibition is commonly meant the drop in the measured response relative to a control, in per cent.

SMILES strings stand for the structures. Records with an inconclusive call do not appear. Activity calls are given as the source filed them.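 Rule for the calls, unless noted: active = inhibition above 50%, about 3 SD of the validation set; inactive = the rest.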

AP-2 complex subunit beta (Homo sapiens), sequence (P63010 whole entry, looked up, the tested form may be a part, one chain of several): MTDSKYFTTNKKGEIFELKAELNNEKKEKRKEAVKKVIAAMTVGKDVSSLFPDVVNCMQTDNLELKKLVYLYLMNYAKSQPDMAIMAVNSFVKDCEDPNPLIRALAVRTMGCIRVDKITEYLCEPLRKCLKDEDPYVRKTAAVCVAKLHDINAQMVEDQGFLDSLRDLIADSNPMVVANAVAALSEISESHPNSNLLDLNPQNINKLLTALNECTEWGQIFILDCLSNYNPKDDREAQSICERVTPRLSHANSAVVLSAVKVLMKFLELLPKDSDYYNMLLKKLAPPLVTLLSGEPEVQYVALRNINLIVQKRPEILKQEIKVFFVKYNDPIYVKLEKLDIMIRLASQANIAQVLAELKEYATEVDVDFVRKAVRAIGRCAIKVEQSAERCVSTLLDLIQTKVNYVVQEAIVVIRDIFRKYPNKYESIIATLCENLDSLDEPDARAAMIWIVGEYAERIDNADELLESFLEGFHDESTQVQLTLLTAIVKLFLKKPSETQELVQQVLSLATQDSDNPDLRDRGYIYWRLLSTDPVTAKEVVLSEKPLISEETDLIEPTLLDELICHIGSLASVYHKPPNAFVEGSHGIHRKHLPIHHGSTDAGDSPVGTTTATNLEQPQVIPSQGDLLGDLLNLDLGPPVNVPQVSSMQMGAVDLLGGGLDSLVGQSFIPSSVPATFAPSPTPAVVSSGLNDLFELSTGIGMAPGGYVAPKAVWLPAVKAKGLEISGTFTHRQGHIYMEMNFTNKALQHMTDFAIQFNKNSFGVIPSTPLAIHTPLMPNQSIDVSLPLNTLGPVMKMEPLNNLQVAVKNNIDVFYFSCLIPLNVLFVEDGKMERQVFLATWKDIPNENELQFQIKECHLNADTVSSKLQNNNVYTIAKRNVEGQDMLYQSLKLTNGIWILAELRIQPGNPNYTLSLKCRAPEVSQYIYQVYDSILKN
Integrin beta-1 (Homo sapiens) + Integrin alpha-4 (Homo sapiens), sequence (P05556 whole entry, looked up): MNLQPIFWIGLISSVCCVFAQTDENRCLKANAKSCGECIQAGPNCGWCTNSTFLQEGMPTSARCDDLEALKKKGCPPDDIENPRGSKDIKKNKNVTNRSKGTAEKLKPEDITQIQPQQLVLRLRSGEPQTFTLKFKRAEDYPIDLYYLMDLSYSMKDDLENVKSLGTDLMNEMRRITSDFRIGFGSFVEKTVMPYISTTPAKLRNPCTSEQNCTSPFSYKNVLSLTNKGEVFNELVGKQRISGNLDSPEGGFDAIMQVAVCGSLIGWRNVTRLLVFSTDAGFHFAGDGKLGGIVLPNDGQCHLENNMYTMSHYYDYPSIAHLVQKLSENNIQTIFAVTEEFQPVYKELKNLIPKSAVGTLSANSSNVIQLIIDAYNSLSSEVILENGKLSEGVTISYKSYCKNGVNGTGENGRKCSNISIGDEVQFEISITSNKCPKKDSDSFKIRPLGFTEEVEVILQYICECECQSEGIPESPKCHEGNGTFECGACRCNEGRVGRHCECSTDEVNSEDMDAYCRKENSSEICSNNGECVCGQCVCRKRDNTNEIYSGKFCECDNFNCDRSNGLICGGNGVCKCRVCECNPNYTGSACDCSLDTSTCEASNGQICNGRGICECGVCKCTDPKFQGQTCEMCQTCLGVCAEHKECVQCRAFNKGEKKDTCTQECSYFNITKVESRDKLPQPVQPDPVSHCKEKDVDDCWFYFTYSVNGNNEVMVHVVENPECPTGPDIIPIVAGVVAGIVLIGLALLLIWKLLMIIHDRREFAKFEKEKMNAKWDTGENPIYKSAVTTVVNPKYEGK
Integrin beta-1 (Homo sapiens) + Integrin alpha-4 (Homo sapiens), sequence (P13612 whole entry, looked up): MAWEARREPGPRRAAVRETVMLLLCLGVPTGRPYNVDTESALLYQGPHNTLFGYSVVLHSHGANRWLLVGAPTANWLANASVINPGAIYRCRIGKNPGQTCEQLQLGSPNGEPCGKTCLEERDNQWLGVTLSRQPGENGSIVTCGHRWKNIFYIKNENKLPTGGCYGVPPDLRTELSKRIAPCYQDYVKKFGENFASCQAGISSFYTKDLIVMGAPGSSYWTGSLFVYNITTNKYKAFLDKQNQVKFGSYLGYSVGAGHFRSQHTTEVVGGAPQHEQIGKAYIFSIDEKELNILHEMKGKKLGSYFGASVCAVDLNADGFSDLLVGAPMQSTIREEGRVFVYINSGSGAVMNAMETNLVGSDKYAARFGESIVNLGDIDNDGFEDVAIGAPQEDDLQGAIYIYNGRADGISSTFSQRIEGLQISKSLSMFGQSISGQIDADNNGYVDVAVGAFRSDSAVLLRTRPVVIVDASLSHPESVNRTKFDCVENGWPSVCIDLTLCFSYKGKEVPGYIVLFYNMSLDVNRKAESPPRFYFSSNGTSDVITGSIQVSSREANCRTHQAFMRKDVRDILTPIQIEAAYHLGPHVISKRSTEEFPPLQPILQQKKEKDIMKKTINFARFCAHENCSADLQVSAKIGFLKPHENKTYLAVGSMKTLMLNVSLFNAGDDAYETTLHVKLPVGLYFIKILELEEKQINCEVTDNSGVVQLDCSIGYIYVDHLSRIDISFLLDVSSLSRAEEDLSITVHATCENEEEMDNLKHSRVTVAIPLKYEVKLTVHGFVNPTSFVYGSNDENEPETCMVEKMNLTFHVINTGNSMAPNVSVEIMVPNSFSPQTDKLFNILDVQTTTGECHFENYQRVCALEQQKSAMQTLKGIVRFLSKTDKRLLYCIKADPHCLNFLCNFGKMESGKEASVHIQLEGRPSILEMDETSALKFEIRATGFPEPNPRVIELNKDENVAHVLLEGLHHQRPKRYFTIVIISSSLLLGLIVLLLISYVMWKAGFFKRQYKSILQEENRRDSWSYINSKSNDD
Beta-2 adrenergic receptor (Homo sapiens), sequence (P07550 whole entry, looked up): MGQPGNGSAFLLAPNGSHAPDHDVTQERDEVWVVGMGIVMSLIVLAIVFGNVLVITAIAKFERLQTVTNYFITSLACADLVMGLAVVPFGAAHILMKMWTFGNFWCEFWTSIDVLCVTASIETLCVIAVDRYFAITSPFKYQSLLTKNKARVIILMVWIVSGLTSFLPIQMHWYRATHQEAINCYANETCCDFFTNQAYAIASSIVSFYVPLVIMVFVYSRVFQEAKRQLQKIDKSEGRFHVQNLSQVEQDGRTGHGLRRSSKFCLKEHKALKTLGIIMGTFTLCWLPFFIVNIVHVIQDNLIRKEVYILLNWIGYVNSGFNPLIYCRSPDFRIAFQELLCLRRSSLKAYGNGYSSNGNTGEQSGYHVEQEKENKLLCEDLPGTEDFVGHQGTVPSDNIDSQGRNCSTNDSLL
ATP-binding cassette sub-family B member 6 (Homo sapiens), sequence (Q9NP58 whole entry, looked up): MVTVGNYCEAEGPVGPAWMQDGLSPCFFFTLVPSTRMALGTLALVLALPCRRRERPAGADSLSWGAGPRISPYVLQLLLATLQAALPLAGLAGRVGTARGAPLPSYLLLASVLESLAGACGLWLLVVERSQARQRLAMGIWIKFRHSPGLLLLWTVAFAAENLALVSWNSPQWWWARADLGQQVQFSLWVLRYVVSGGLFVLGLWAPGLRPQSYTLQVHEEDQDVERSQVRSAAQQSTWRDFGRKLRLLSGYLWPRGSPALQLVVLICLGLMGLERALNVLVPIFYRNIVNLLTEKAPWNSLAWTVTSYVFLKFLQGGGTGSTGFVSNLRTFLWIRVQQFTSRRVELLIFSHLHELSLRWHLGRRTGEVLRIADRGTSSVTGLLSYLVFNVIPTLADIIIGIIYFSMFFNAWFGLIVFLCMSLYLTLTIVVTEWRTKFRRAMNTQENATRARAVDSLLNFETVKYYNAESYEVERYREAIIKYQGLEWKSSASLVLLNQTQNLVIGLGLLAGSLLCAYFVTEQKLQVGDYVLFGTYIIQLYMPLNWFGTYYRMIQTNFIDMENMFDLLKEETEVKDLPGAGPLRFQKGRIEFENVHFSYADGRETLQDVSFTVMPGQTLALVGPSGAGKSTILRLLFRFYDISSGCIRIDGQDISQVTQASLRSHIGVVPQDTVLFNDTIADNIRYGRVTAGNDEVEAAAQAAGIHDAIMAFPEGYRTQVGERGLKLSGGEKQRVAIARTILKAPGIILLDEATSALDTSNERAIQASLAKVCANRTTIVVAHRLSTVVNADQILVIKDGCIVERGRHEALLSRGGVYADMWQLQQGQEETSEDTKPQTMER
Beta-adrenergic receptor kinase 1 (Homo sapiens), sequence (P25098 whole entry, looked up): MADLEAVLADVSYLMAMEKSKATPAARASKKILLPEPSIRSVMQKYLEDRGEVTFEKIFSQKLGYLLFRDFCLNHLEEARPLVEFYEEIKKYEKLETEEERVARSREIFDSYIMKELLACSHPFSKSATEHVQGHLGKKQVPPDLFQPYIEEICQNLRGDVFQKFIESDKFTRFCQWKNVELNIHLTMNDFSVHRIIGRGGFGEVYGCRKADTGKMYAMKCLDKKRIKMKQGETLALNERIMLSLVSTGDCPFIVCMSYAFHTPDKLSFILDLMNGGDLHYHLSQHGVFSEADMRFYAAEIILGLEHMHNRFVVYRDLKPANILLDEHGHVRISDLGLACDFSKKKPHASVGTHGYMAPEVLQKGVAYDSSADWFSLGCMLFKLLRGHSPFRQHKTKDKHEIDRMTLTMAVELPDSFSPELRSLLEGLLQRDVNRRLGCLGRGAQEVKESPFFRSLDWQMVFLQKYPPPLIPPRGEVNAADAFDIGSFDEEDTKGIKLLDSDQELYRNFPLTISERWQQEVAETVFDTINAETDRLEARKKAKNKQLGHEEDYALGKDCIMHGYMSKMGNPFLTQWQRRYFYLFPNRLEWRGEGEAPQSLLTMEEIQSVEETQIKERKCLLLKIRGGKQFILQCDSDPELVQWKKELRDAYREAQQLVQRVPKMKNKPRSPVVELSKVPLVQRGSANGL

Turning to `COCC(C)NC(=O)c1ccc(CN2CCc3ccccc3C2)cc1` (stereo not given), the percent of DMSO control GFP in [1] is 97.3% (inactive). The GFP response vs DMSO is 108% (inactive) in assay [2] and 120% (inactive) in [4]. In addition, in assay [3], the percent response of DMSO control is 103% (inactive). Also, in assay [5], the GFP response, % of DMSO was 92.6% (inactive). Further, the double positive events in assay [6] was 60.9%. The vesicle binding response in assay [6] was 257% (inactive). For the same compound, the inhibition was -12.7% (inactive) in assay [7], 53.4% (inactive) in assay [11] and 2% (inactive) in assay [15]. Besides, the superoxide response (% of plate) in [8] is 103% (inactive). Besides, the aptamer binding inhibition in assay [9] was -9% (inactive). In addition, the response in assay [10] is -5.78% (inactive); in [12], -6.18% (inactive). Besides, the binding (% of control) in assay [13] was 195% (inactive). For the same compound, the efflux inhibition (fraction of control) in assay [14] was -0.1 (inactive). In addition, the differentiation response in assay [16] was 16.8% (inactive).

As for `Cc1ccc(-c2nnc(-c3ccc4c(c3)OCO4)o2)cc1`, in [1], the percent of DMSO control GFP was 103% (inactive). Also, the GFP response vs DMSO in assay [2] is 106% (inactive); in assay [4] it was 121% (inactive). In addition, the percent response of DMSO control in [3] is 109% (inactive). Also, in assay [5], the GFP response, % of DMSO was 115% (inactive). This compound registered a double positive events in assay [6] of 57.9%. The vesicle binding response in assay [6] was 165% (inactive). Moreover, the figures for the inhibition in assay [7], in [11] and in [15] were -2.82% (inactive), 6.09% (inactive) and 2% (inactive), respectively. Also, the superoxide response (% of plate) in [8] was 98.9% (inactive). Also, the aptamer binding inhibition in [9] was -7% (inactive). The response is -16.4% (inactive) in assay [10] and 2.28% (inactive) in assay [12]. Besides, the binding (% of control) in assay [13] was 99.9% (inactive). For the same compound, the efflux inhibition (fraction of control) in assay [14] was 0.04 (inactive). Moreover, in [16], the differentiation response was -0.06% (inactive).

Take `NC(CO)C(=O)NNCc1ccc(O)c(O)c1O` (stereo not given): the percent of DMSO control GFP in assay [1] is 98.4% (inactive). Further, the GFP response vs DMSO in assay [2] was 98.7% (inactive); in [4] it was 91.5% (inactive). Moreover, the percent response of DMSO control in assay [3] is 98.6% (inactive). For the same compound, in assay [5], the GFP response, % of DMSO is 96.5% (inactive). This compound also had a double positive events in assay [6] of 65.1%. Besides, the vesicle binding response in assay [6] is 130% (inactive). The inhibition is 13.7% (inactive) in assay [7], 62.4% (active) in assay [11] and 5% (inactive) in assay [15]. The superoxide response (% of plate) in assay [8] was 92.9% (inactive). Moreover, the aptamer binding inhibition in assay [9] is 8% (inactive). Besides, the response in [10] was 8.54% (inactive); in assay [12] it was -0.21% (inactive). For the same compound, the binding (% of control) in [13] is 60.7% (active). Further, the efflux inhibition (fraction of control) in assay [14] was 0.66 (active). Further, the differentiation response in assay [16] is -8.96% (inactive).

With `COc1ccc(NC(=O)CC2C(=O)N(C)C(=S)N2Cc2ccncc2)cc1` (stereo not given), the percent of DMSO control GFP in assay [1] was 88% (inactive). Also, the GFP response vs DMSO in assay [2] is 123% (inactive); in assay [4] it was 75.4% (inactive). In [3], the percent response of DMSO control is 97.9% (inactive). Also, the GFP response, % of DMSO in assay [5] was 88.2% (inactive). The double positive events in assay [6] is 54.8%. In assay [6], the vesicle binding response is 194% (inactive). The inhibition in [7] is 5.49% (inactive); in [11], 0.05% (inactive); in assay [15], 8% (inactive). The superoxide response (% of plate) in assay [8] was 105% (inactive). In assay [9], the aptamer binding inhibition is 0% (inactive). The response was -1.13% (inactive) in [10] and -1.16% (inactive) in assay [12]. In addition, in [13], the binding (% of control) is 100% (inactive). The efflux inhibition (fraction of control) in assay [14] was 0.01 (inactive). In addition, the differentiation response in assay [16] was 1.64% (inactive).

On to `NC(N)=NC(N)=Nc1ccc2ccccc2c1`, for which the percent of DMSO control GFP in assay [1] was 102% (inactive). The values for the GFP response vs DMSO in assay [2] and in assay [4] were 97.4% (inactive) and 85.4% (inactive), respectively. In addition, the percent response of DMSO control in assay [3] is 104% (inactive). The GFP response, % of DMSO in [5] is 95.8% (inactive). Further, in assay [6], the double positive events was found to be 58.7%. Also, in assay [6], the vesicle binding response is 183% (inactive). The inhibition is 3.67% (inactive) in assay [7], 16% (inactive) in assay [11] and -3% (inactive) in [15]. Also, in assay [8], the superoxide response (% of plate) was 106% (inactive). In addition, the aptamer binding inhibition in [9] was 1% (inactive). For the same compound, the values for the response in assay [10] and in assay [12] were 18% (inactive) and -3.32% (inactive), respectively. Further, the binding (% of control) in assay [13] was 97.8% (inactive). Besides, the efflux inhibition (fraction of control) in assay [14] is -0.21 (inactive). Further, in assay [16], the differentiation response is -0.8% (inactive).
